The source made the active and inactive calls.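 The calls were made as follows: active = inhibition of the reporter signal at or above 50%; inactive = inhibition below 50%.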

The nature of the assay: TLR3 IRF3 reporter activation blockers – cell-based, poly I:C stimulus, luciferase, 10K MLSCN set, primary screen (AID 602277). The conditions noted are these: HEK293-TLR3 RL24 IRF3 luciferase reporter, at 10 µM, hits give high values.
Turning to `N#CC1=C(N)OC2=C(C(=O)CCC2)C1CCc1ccccc1` (centres undefined), the inhibition is 15.7% (inactive).
For `CC(=N\O)/C(CN(C)C)=N/O` the value was 1.97% (inactive); for `CCOC(=O)C1/C(=N\O)CC(C)(O)C(C(=O)OCC)C1c1ccc(N(C)C)cc1` (centres undefined), 16% (inactive).
For the compound `CCOc1cc(C2Nc3ccccc3C(=O)N2c2ccccc2OC)ccc1O` (centres undefined), the inhibition was -13.2% (inactive).
For `CCOC(=O)C1=C(N)c2ccccc2CC1C(C)C` (centres undefined) the value was 26.3% (inactive); for `CCOc1ccc2nc(SCC(=O)Nc3ncccn3)[nH]c2c1`, 99.1% (active).
For `O=C(CCN1C(=O)c2ccccc2C1=O)OCN1C(=O)c2ccccc2C1=O` the value was -11.6% (inactive); for `CCOC(=O)Cc1nnc(Nc2cccc(O)c2)c2ccccc12`, -8.25% (inactive); for `Cc1cc(/C=N\O)c(C)n1-c1ccncc1`, 25.1% (inactive).
`Cc1ccc(NC(=O)CSC2=C(C#N)C(c3ccc4c(c3)OCO4)CC(=O)N2)cc1C` (centres undefined): the inhibition is -9.47% (inactive).
With `CC1(C2(O)CC(c3ccccc3)ON2)CCCCC1` (centres undefined) the figure was 4.59% (inactive).
On to `COc1ccc(Cn2c(N)c(C#N)c3nc4ccccc4nc32)cc1OC`, for which the inhibition is 14.9% (inactive).
On to `Cc1nnc(SCC(=O)N2CCC(C(N)=O)CC2)s1`, for which the inhibition is 7.15% (inactive).
For `C=CCn1c(SCC(=O)c2ccccc2)nnc1-c1ccc2c(c1)OCO2` the value was -3.99% (inactive).
On to `CC(C)(C)c1ccc(O)c(N)c1`, for which the inhibition is 18% (inactive).
For `CC(=O)Nc1ccc(-c2cc3ccccc3o2)cc1` the value was -112% (inactive); for `COC(=O)c1ccccc1NC(=O)CSc1nnc(-c2ccncc2)o1`, 19.8% (inactive); for `Cc1c(C=NCCOCc2ccccc2)cnn1C`, 12.3% (inactive).
For `CCS(=O)(=O)CCn1c([N+](=O)[O-])cnc1C` the value was -11.5% (inactive); for `Cc1ccc(-n2c(N)c(C(N)=O)sc2=S)cc1`, 15.4% (inactive).
For `CCN(CC)CCOC(=O)C1(c2ccc(OC)c(OC)c2)CCCC1` the value was 21% (inactive); for `CCN(CC)C(=O)c1sc2nc(-c3cccs3)cc(-c3cccs3)c2c1N`, 23.7% (inactive).
Take `COc1ccc(/C(O)=C2/C(=O)C(=O)N(CCN(C)C)C2c2ccccn2)cc1OC` (centres undefined): the inhibition is 5.99% (inactive).
With `CC1(C(=O)CSc2nc3ccccc3s2)CCC(=O)O1` (centres undefined), the inhibition was 21.8% (inactive).
For `O=C(O)CC1Sc2nc3ccccc3n2C1=O` (centres undefined) the value was 12.9% (inactive); for `CC(=O)Nc1ccc(Oc2ccc3nc(C)[nH]c3c2)cc1`, -0.929% (inactive).
As to `CC(C)c1nc(NCC2CCCO2)c(C#N)c2c1COC(C)(C)C2` (centres undefined), the inhibition was 25.1% (inactive).
For `N#Cc1nc(COc2ccc(Br)cc2)oc1N1CCCC1` the value was 1.37% (inactive); for `CCCC1Cc2c(sc3ncnc(N)c23)CO1` (centres undefined), 5.36% (inactive); for `Cc1nc(Sc2cccn2C)c(C(F)(F)F)c(=O)[nH]1`, 3.1% (inactive).
For `COC(=O)c1cc(Br)c(=O)n(-c2nccs2)c1` the value was 1.38% (inactive).
For the compound `Cc1ccc(SCc2[nH]nc3c2C(c2ccc(C)o2)C(C#N)=C(N)O3)cc1` (centres undefined), the inhibition was -11.1% (inactive).
As for `COc1cccc(C2C(C(=O)c3cc4ccccc4o3)=C(O)C(=O)N2CCN(C)C)c1OC` (centres undefined), the inhibition is 6.82% (inactive).
With `Cc1cc(C)n(CC2CC(=O)N(c3ccc(Cl)c(Cl)c3)C2=O)n1` (centres undefined) the figure was 6.73% (inactive).
With `CN1CCN(c2nc3c(c(=O)n(C)c(=O)n3C)n2Cc2cccc3ccccc23)CC1` the figure was 19.8% (inactive).
With `CC(C)C(=O)N1CCN(c2nc(-c3ccccc3)c3c(c2C#N)CCCC3)CC1` the figure was 17.9% (inactive); with `CCSc1nc(O)c(C2OC(=O)c3c2ccc(OC)c3OC)c(=O)n1-c1ccccc1` (centres undefined), 25.6% (inactive); with `COc1cccc(NC(=O)CC2SC(=Nc3ccccc3)NC2=O)c1` (centres undefined), 97.6% (active).
For the compound `Cc1nnc(NCc2n[nH]c(=O)c3ccccc23)c2ccccc12`, the inhibition was -7.48% (inactive).

The values above are taken from PubChem BioAssay.
